# Data reported in PubChem BioAssay (Tox21).
# Inconclusive results are not listed. Calls of active or inactive are those of the source. The call rests on the fitted dose curve.
# Target: Progesterone receptor (Homo sapiens) (UniProt P06401)
# Assay: qHTS assay to identify small molecule agonists of the progesterone receptor (PR) signaling pathway (AID 1346784); further: nearly all actives have a fitted effect of over 30% in size
# Settings: PR-UAS-bla HEK293T, beta-lactamase FRET ratio, 16 h; series mostly up to 92.4 µM; activation: at the top concentration
# Source text: U.S. Tox21 Program National Center for Advancing Translational Sciences [NCATS] NIH Chemical Genomics Center [NCGC] U.S. Environmental Protection Agency [EPA] National Institutes of Environmental Health Sciences [NIEHS] National Toxicology Program [NTP] U.S. Food and Drug Administration [FDA] […] Endocrine disrupting chemicals (EDCs) and their interactions with steroid hormone receptors like PR causes disruption of normal endocrine function. To identify the compounds that activate PR signaling, a PR-UAS-bla GripTite cell line i.e. PR-UAS-bla HEK 293T (Invitrogen, Carlsbad, CA, USA) containing a beta-lactamase reporter gene under the control of an Upstream Activator Sequence (UAS) was used to screen Tox21 10K compound library.
# Tox21 Assay Protocol Summary: PR-UAS-bla HEK 293T cells were dispensed at 3,000 cells/5 uL of assay medium containing 2% charcoal stripped FBS per well into black wall/clear-bottom 1536-well plates using a Multidrop Combi (ThermoFisher Scientific, Waltham, MA) dispenser. After the assay plates were incubated at a 37C and 5% CO2 for 6hr, 23 nL of compounds dissolved in DMSO, positive controls or DMSO only was transferred to the assay plate by a Pintool station (Kalypsys, San Diego, CA). The plates were incubated at 37C and 5% CO2 for 16hr. Then 1 uL of LiveBLAzer B/G FRET substrate was added using a BioRAPTR FRD (Flying Reagent Dispenser, Aurora Discovery, San Diego, CA). After the plates were incubated at room temperature for 2 hours, fluorescence intensity was measured by an Envision plate reader (PerkinElmer, Shelton, CT).
# On the % scale 0 is the no-effect control and ±100 the full control effect; potency means the concentration at half of the fitted maximal effect.
# Chain of Progesterone receptor (Homo sapiens) (P06401 whole entry, looked up): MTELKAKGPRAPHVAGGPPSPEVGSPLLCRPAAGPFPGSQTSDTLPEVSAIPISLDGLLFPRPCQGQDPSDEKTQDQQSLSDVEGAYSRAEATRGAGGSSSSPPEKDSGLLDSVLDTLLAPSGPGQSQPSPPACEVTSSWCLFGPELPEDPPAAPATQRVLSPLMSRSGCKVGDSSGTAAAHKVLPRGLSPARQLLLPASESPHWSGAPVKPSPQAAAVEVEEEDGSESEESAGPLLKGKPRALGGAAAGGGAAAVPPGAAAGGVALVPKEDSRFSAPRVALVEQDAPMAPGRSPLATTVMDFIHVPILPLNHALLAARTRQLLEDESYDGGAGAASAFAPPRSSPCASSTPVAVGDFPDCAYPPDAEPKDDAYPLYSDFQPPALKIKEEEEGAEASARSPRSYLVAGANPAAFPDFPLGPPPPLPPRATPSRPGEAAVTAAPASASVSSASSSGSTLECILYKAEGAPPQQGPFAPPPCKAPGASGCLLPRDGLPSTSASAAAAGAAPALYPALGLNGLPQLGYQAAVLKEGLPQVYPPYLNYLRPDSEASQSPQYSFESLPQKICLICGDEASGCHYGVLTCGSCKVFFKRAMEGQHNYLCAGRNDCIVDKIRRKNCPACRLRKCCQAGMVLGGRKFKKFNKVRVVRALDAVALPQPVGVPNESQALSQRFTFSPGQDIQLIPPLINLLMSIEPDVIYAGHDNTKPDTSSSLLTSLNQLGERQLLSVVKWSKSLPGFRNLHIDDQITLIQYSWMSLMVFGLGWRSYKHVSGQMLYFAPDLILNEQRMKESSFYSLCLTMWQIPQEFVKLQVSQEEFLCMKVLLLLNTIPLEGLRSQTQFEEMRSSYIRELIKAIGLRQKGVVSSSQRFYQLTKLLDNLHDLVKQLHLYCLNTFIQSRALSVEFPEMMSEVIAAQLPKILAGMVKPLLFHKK
SMILES,activation,Potency
CCOC(=O)CCN(SN(C)C(=O)Oc1cccc2c1OC(C)(C)C2)C(C)C,9.1% (inactive),–
COC(=O)c1cc(Oc2ccc(Cl)cc2Cl)ccc1[N+](=O)[O-],5.2% (inactive),–
C[C@]12CC[C@H]3[C@@H](CCC4=CC(=O)CC[C@@H]43)[C@@H]1CC[C@@H]2OC(=O)CCc1ccco1,–,841 nM (active)
CCN(CC)C(=S)S,–,inactive
O=[N+]([O-])c1ccc(CCl)cc1,1.31% (inactive),–
Cc1c([N+](=O)[O-])c(C)c([N+](=O)[O-])c(C(C)(C)C)c1[N+](=O)[O-],12.4% (inactive),–
Clc1ccc(C(Cl)(Cl)Cl)cc1Cl,-0.0236% (inactive),–
O.O.O.O=C([O-])[C@H]([O-])[C@@H]([O-])C(=O)[O-].O=C([O-])[C@H]([O-])[C@@H]([O-])C(=O)[O-].[K+].[K+].[Sb+3].[Sb+3],-0.213% (inactive),–
CCC(C)Nc1c([N+](=O)[O-])cc(C(C)(C)C)cc1[N+](=O)[O-] (stereo not given),13.9% (inactive),–
CO/N=C(\C(=O)OC)c1ccccc1CO/N=C(\C)c1cccc(C(F)(F)F)c1,3.69% (inactive),–
[Cl-].[Cl-].[Sn+2],2.57% (inactive),–
CC(=O)O.CC(=O)O.CC(=O)O.CC(=O)O.CC(=O)O.CC(=O)O.CC(=O)O.O.O.[Cr].[Cr].[Cr],0.115% (inactive),–
COc1ccc(Cc2nccc3cc(OC)c(OC)cc23)cc1OC,5.38% [at 42.5 µM] (inactive),–
[O-][Cl+3]([O-])([O-])O,0.187% (inactive),–
CCN(CC)Cc1nccn1-c1ccc([N+](=O)[O-])cc1C(=O)c1ccccc1Cl,-2.79% [at 42.5 µM] (inactive),–
COC(=O)c1ccccc1S(=O)(=O)NC(=O)Nc1nc(C)nc(OC)n1,-1.82% (inactive),–
c1ccc(N=NNc2ccccc2)cc1,-7.97% (inactive),–
CNC(=O)Oc1cc(C)cc(C(C)C)c1,-0.945% (inactive),–
COc1c2c(cc3c1OCO3)CCN(C)C2,2.35% [at 42.5 µM] (inactive),–
CC(Cl)CCl (stereo not given),-3.53% (inactive),–

SMILES,activation,Potency
CNC(=O)/C=C(\C)OP(=O)(OC)OC,-0.362% (inactive),–
CC(C)=CC1C(C(=O)OC(C#N)c2cccc(Oc3ccccc3)c2)C1(C)C (stereo not given),-0.346% (inactive),–
CCO/N=C(\CC)C1=C(O)CC(c2c(C)cc(C)cc2C)CC1=O (stereo not given),11.5% (inactive),–
C#CCO,-0.362% (inactive),–
C=CCBr,0.181% (inactive),–
C#CCC1=C(C)C(OC(=O)C2C(C=C(C)C)C2(C)C)CC1=O (stereo not given),0.907% (inactive),–
CC(=O)[O-].CC(=O)[O-].CC(=O)[O-].[Cr+3],3.2% (inactive),–
CN(C)C(=S)SSC(=S)N(C)C,-2.77% (inactive),–
Nc1c(Cl)c(Cl)c(Cl)c(Cl)c1Cl,–,1220 nM (active)
O=C(O)[C@H](O)[C@@H](O)C(=O)O,2.6% (inactive),–
c1csc(-c2ccc(-c3cccs3)s2)c1,10.3% (inactive),–
Brc1ccc(Oc2ccc(Br)cc2Br)c(Br)c1,8.83% (inactive),–
FC(F)C(F)(F)OCC(Cn1cncn1)c1ccc(Cl)cc1Cl (stereo not given),-18.5% (inactive),–
Cc1nn(-c2cc(NS(C)(=O)=O)c(Cl)cc2Cl)c(=O)n1C(F)F,-0.687% (inactive),–
CCN(CC)CCc1c[nH]c2ccccc12,4.39% (inactive),–
Cc1cnc2c(C(=O)O)c(Cl)ccc2c1,2.04% (inactive),–
O=C(NC(=O)c1c(F)cccc1F)Nc1ccc(Oc2ccc(C(F)(F)F)cc2Cl)cc1F,0.263% (inactive),–
Clc1ccc(C2(Cn3cncn3)OCCO2)c(Cl)c1,0.482% (inactive),–
c1ccc2nc(N3CCNCC3)ccc2c1,-2.18% [at 42.5 µM] (inactive),–
CCn1cc[n+](C)c1 (tested in a mixture with another compound),-0.01% (inactive),–
